From PubChem
Compounds with a hit are over-represented: about 2.2% of the library has one in this group of screens.
CHT allo act: allosteric activators of human choline transporter CHT | Q9GZV3 | CHT-expressing cells, membrane potential dye, choline EC20; hits give high values; LV-AA mutant CHT in HEK293 cells | B-score at 10 µM | actives 0.49% (n = 310,000) | AID 488977;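 active means initial fluorescence not abnormally high and integrated response B-score, plate-corrected, over 3 SD above library mean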
Target sequence (Q9GZV3 whole entry, looked up): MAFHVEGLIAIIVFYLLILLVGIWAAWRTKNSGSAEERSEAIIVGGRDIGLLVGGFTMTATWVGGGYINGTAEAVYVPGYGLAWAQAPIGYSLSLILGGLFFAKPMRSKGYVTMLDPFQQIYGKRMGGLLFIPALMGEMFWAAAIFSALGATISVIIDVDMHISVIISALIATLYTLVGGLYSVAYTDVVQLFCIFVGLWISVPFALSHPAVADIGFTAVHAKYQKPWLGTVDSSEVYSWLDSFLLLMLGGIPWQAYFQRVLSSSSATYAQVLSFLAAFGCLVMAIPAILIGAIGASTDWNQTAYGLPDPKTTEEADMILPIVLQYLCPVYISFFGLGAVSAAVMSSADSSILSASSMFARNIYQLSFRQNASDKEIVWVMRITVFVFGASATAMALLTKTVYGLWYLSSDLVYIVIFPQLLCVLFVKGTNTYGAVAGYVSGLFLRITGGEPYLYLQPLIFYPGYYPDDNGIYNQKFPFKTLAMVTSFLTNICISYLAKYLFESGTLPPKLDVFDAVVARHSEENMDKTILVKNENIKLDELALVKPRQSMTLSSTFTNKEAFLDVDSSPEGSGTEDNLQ
CHT block: inhibitors of human choline transporter CHT; Q9GZV3; CHT-expressing cells, membrane potential dye, choline response; hits give low values; B-score at 10 µM; actives 0.86% (n = 310,000); AID 488975;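 active means B-score over 3 SD under the library average, and starting fluorescence ratio not unusually high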;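 further: choline stimulus applied at its EC90 after an EC20 pre-addition; B-score computed on integrated fluorescence ratio after choline addition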
Platelet DG rel: modulates dense granule release in human platelets. AID 1663. inhibition, %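 (compounds screened at 7.5 µM in platelet-rich plasma)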. actives 0.22% (n = 300,000). human platelet-rich plasma, SFLLRN dense granule ATP release, luminescence;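 active means mean replicate score, as percent of positive control, at or above 50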
VLA-4 inh: inhibition in a human VLA-4 binding assay | P13612 | VLA-4 expressing cells, ligand binding flow cytometry | inhibition, % (about 7 µM as worked out from the volumes in the protocol) | actives 0.2% (n = 330,000); in the data active means inhibition above about 50%
AI-2 QS mod: modulates the Vibrio harveyi AI-2 quorum sensing system; AID 2094; activity change, % at 7.5 µM; actives 0.4% (n = 300,000); Vibrio harveyi JMH597 AI-2 luminescence/OD600 ratio, 9 h; hits give low values; strain lacks LuxN and CqsS sensors; 0 = neutral-control median; in the data active means activity change below about -75%, passing the limit was not always enough;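 further: luminescence divided by OD600 gain over 9 h not by final OD600 alone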
HIF activator: HIF pathway transcriptional activation; AID 1910; activation, % at 7.5 µM (by protocol); U2OS HRE-luciferase reporter, luminescence; normalized: DMSO 0%, desferrioxamine 100%; actives 0.32% (n = 300,000);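 active means mean activation of at least 10% of the iron chelator positive control signal, with at least half of replicates also reaching 10%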
VLA-4 allo CP: confirmation of allosteric modulators of human VLA-4 integrin; shares compounds with VLA-4 inh; U937 cells, HUTS-21 LIBS mAb binding, flow cytometry; LDV ligand present at threefold Kd; inhibition, % at 6.7 µM; actives 2% (n = 1,300); AID 2813; in the data active means inhibition above about 40%;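 further: 0% = ligand without compound and 100% = no ligand background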
Active calls of the source: *; i = inactive; . = no result given.

SMILES | CHT allo act | CHT block | Platelet DG rel | VLA-4 inh | AI-2 QS mod | HIF activator | VLA-4 allo CP
N#Cc1cccc(NS(=O)(=O)c2ccccc2Cl)c1 | . | . | . | 16 | . | . | 3
CC[C@@H]1C=C(C(=O)O)[C@H](c2ccc(OC)c(OC)c2)N1S(=O)(=O)c1ccc(C)cc1 | . | . | . | 28 | . | . | 1
CCC(C)[C@H]1CNC(=O)C(=O)N1CCCc1cc(OC)c(OC)c(OC)c1 (some centres undefined) | i | i | -2 | 12 | 7 | 0 | 10
CCCn1c2ccccc2c2cnn(CC(=O)N(CC)CC)c(=O)c21 | i | i | -10 | 9 | 38 | -24 | .
Cc1c(NC(=O)CN2CCN(C(=O)c3ccco3)CC2)c(=O)n(-c2ccccc2)n1C | i | i | -6 | -3 | 16 | -1 | 2
Cn1cc(C(=O)N/N=C/C=C/c2ccccc2)ccc1=O | i | i | 11 | 45 | 19 | -1 | 7
COc1ccc(OC)c(C(=O)COC(=O)CNC(=O)C2CCCCC2)c1 | i | i | -1 | 60* | 35 | 0 | -8
Fc1ccc2nc(C(F)(F)F)cc(N3CCOCC3)c2c1 | i | i | -2 | -3 | 22 | 1 | .
O=C(CN1C(=O)NC(Cc2ccccc2)C1=O)Nc1ccccc1 (centres undefined) | i | i | -3 | -3 | -46 | 1 | .
CCC1CCCN1Cn1cnc2c([nH]c3ccc(OC)cc32)c1=O (centres undefined) | i | i | -49 | 4 | 15 | 0 | -13
COc1ccc(NC(=O)C2CCN(C(=O)c3ccccc3)CC2)c(OC)c1 | i | i | . | 33 | . | . | 4
CN1CCc2nc(SCC(=O)Nc3ccc(Cl)cc3)c(C#N)cc2C1 | i | i | 21 | 106* | 8 | 2 | -3
COc1ccc2c(n1)Sc1nc3ccccc3nc1N2 | i | i | -4 | 7 | 6 | 6 | .
Cc1cccn2c(CNC3CCCc4ccccc43)c(C(=O)N3CCOCC3)nc12 (centres undefined) | i | i | 0 | . | 17 | 0 | .
CCC(C)(C)C1CCC2(CC1)NC(=O)N(CC(=O)N1CCN(S(=O)(=O)c3cc(C)ccc3C)CC1)C2=O (centres undefined) | i | i | 8 | 8 | 9 | 0 | .
c1ccc(-c2nnc(CN3CCCCC3)o2)cc1 | i | i | 5 | 45 | 11 | 2 | -12
CCCCC[C@@H]1C=C(C(=O)O)[C@H](c2ccc(Br)cc2)N1S(=O)(=O)c1ccc(C)cc1 | . | . | . | 6 | . | . | 0
COC(=O)CC1C(=O)NCCN1C(=S)Nc1ccccc1Cl (centres undefined) | i | i | 10 | 53* | 12 | -1 | 2
CCN(C(=O)COc1ccccc1C(=O)NCc1ccccc1)C1CCS(=O)(=O)C1 (centres undefined) | . | . | . | 0 | . | . | .
Cc1ccc(N(CC(=O)Nc2ccc(Br)c(C)c2)S(=O)(=O)c2c(C)[nH]c(=O)[nH]c2=O)cc1 | i | i | -1 | -5 | 19 | 0 | -4
COCCNC(=O)c1ccc(S(=O)(=O)N2CCCc3ccccc32)cc1 | i | i | 10 | -10 | 9 | -1 | 6
C=CCOc1ccc(C2C(C(=O)c3ccco3)=C(O)C(=O)N2c2nnc(C)s2)cc1 (centres undefined) | i | i | -2 | 6 | 18 | 3 | .
CC1CCCCC1NC(=O)c1cc2c(=O)n3ccccc3nc2n1C (centres undefined) | i | i | -11 | 5 | 20 | 2 | .
Cc1ccc(S(=O)(=O)N2[C@@H](c3ccc(Cl)cc3)C(C(=O)O)=C[C@H]2CC2CCCC2)cc1 | . | . | . | 28 | . | . | -1
COc1ccc(Br)cc1S(=O)(=O)n1c([N+](=O)[O-])cnc1C | i | i | 3 | 45 | 14 | -3 | -13
Cc1ccc(S(=O)(=O)N2CCN(C(=O)COC(=O)c3oc4ccccc4c3C)CC2)cc1 | i | i | 1 | 4 | 19 | 0 | .
CCOC(=O)c1c(C)n(C)c2cc(Br)c(C)cc12 | i | i | 5 | 3 | 21 | . | .
